The values that follow come from PubChem BioAssay AID372 (MTDP, 2006).

Among all 100,000 compounds or so, about 770 (0.77%) were called active. No stated cut-off is given here; in the data, active means inhibition above about 50%; inactive means the rest. What follows is part of a selection rich in actives, with near analogues and random picks from the rest.

The assay addresses Gag-Pol polyprotein (Human immunodeficiency virus type 1 group M subtype B (isolate HXB2)) (UniProt P04585). As to the kind of experiment: RNase H inhibition, HIV 1 Gag Pol polyprotein, FRET biochemical assay, screening (AID 372). The settings on record: HIV-1 RT RNase H, FRET RNA/DNA substrate fluorescence; at 10 µM; hits give high values.
What is called inhibition is the share of the control response that was lost under treatment. Consider `Cc1cc(C)c(S(=O)(=O)NC(=O)C23CC4CC(CC(C4)C2)C3)c(C)c1`, for which the inhibition is 2% (inactive).
For `Cc1ccc(-n2c(/C=C3/C(=O)N(C)c4ccc(Br)cc43)nc3ccccc3c2=O)cc1`, the inhibition is 2% (inactive).
Next, `COc1ccc(OC)c(C2NC(=S)NC(C)=C2C(=O)Nc2ccc(C)c(Cl)c2)c1` (centres undefined): 15% (inactive); `O=[N+]([O-])c1ccc(N/N=C/c2ccc(O)c(Br)c2)cc1`: 50% (active).
The same measure for `COc1cc([N+](=O)[O-])ccc1NC(=O)c1ccc(-c2cc(Cl)ccc2Cl)o1`: 60% (active).
Next, `O=C(/C=C/c1ccccc1)Nc1nc2ccc(Br)cc2s1`: 48% (inactive).
With `CCSc1nc2c(C)c(O)c(C)cc2[nH]1`, the inhibition was 0% (inactive).
The same measure for `COc1cc(/C=N/n2c(-c3ccc(C)cc3)n[nH]c2=S)ccc1O`: 8% (inactive).
Next, `COc1ccc(CN2CCN(Cc3ccccc3C(F)(F)F)CC2)cc1Br`: 4% (inactive); `O=C(Nc1nnc(Cc2ccc(Cl)cc2)s1)Nc1ccc(Cl)cc1Cl`: 37% (inactive).
The same measure for `O=C(Cc1cccc2ccccc12)N/N=C/c1cc(Br)c(O)c(Br)c1O`: 0% (inactive).
In the case of `COc1cc(C(=S)N2CCCCC2)cc(Br)c1O`, the inhibition was 37% (inactive).
Next, `Cc1sc(NC(=O)c2ccc(-c3ccccc3)cc2)c(C(N)=O)c1C`: 13% (inactive); `Cc1cccc(C(=O)N2N=C(c3ccc(F)cc3)CC2(O)C(F)(F)F)c1` (centres undefined): 0% (inactive); `CC1(C)C(c2ccccc2)=NC(c2ccccc2F)=[N+]1[O-]`: 0% (inactive).
Next, `CN1C(=O)/C(=C\c2ccc(Sc3ccc(Cl)cc3)o2)SC1=S`: 22% (inactive); `CCCOc1ccccc1C1C(C(=O)OCC2CCCO2)=C(C)NC2=C1C(=O)CCC2` (centres undefined): 6% (inactive).
Next, `CC(=O)C1=C(c2ccccc2)S/C(=C2/C(=S)C(C)(C)N(C(C)=O)c3ccc(C)cc32)S1`: 50% (active); `COc1cc([N+](=O)[O-])ccc1-c1ccc(/C=C2\C(=O)N(c3ccc(S(N)(=O)=O)cc3)N=C2C)o1`: 53% (active); `COc1ccc(C2=C/C(=C/c3ccccc3OC)C(=O)O2)c(OC)c1`: 2% (inactive).
For the molecule `N#Cc1ccccc1COc1ccc(/C=C2/NC(=S)NC2=O)cc1`, the inhibition was 23% (inactive).
The same measure for `S=C(Nc1ccccc1)N1CCN(C(c2ccccc2)c2ccccc2)CC1`: 56% (active); for `COc1ccc(C(=O)NC(=S)Nc2ccc(-c3nc4cc(Cl)ccc4o3)cc2)cc1[N+](=O)[O-]`: 53% (active); for `CC(=O)Nc1ccc(C(=O)Nc2ccc(-c3nc4ccccc4[nH]3)cc2)cc1`: 3% (inactive).
In the case of `COc1ccc(-c2cc(-c3ccccc3)nc(-c3ccc(C)o3)c2)cc1`, the inhibition is 16% (inactive).
The same measure for `CC1=CC(C)(C)N(C(=O)CSc2nc3ccccc3s2)c2cc(C)ccc21`: 20% (inactive).
Next, `CC(C)(O)C#CCN1CCOCC1`: 0% (inactive); `COc1ccc(S(=O)(=O)Oc2cccc(/C=C3\SC(=S)NC3=O)c2)cc1`: 20% (inactive); `CCOc1cc(/C=C2\C(=O)NC(=O)N(c3ccc(Cl)cc3)C2=O)cc(Cl)c1OCC`: 0% (inactive).
The same measure for `COc1ccccc1/C=N/NC(=O)C(C)Sc1nc(C)cc(C)n1` (centres undefined): 14% (inactive); for `CCC(C)c1ccc(NC(=S)NC(=O)c2ccc(OC)c(Br)c2)cc1` (centres undefined): 9% (inactive).
Take `O=C(Nc1ccc(NC(=O)c2cc([N+](=O)[O-])cc([N+](=O)[O-])c2)cc1)c1cccc(Br)c1`: the inhibition was 12% (inactive).
Next, `CCOC(=O)CCCN1C(=O)S/C(=C\c2ccc(OC)cc2)C1=O`: 0% (inactive); `CCOc1ccc(NC(=O)CN(c2ccc(C)c(Cl)c2)S(C)(=O)=O)cc1`: 3% (inactive); `CCOc1ccc(/C=C2\SC(=S)N(CCC(=O)Nc3cccnc3)C2=O)cc1`: 22% (inactive).
Consider `CCOc1cccc(C(=O)NC(=S)Nc2ccc(-c3nc4cc(CC)ccc4o3)cc2)c1`, for which the inhibition is 5% (inactive).
Next, `CCOc1ccc(NC(=S)NC(=O)/C=C/c2ccc(OC)cc2)c([N+](=O)[O-])c1`: 60% (active).
Consider `CC(=O)Oc1ccc(C(=O)Nc2ccc(C)cc2C(=O)O)cc1`, for which the inhibition was 4% (inactive).
The same measure for `O=c1c(O)c(-c2ccc(O)c(O)c2)oc2cc(O)cc(O)c12`: 73% (active); for `Cc1cccc(NC(=O)c2cc(I)ccc2Cl)n1`: 0% (inactive); for `O=C(/C=C\c1ccccc1)Nc1cccc(-c2nc3ccccc3[nH]2)c1`: 21% (inactive).
Consider `CC1(C)CC(=O)C=C(Nc2cc([N+](=O)[O-])ccc2N)C1`, for which the inhibition was 7% (inactive).
Next, `O=C(Nc1ccc(N2CCCCC2)cc1)c1ccc(-c2ccccc2)cc1`: 28% (inactive); `Cc1cc(/C=N/NC(N)=S)c(C)n1-c1cccc(Cl)c1`: 54% (active); `COc1ccc([N+](=O)[O-])cc1-c1ccc(/C=C(\C#N)c2nc3ccc(C)cc3[nH]2)o1`: 34% (inactive).
For the molecule `Cc1cc(NC(=O)c2ccc(F)cc2)ccc1NC(=O)c1ccccc1`, the inhibition is 0% (inactive).
On to `COc1ccc(C(=O)NC(NC(=O)c2ccc(OC)c(OC)c2)c2ccc(Br)cc2)cc1OC`, for which the inhibition was 6% (inactive).
Next, `O=C(NCc1ccco1)c1ccc(-c2cc(Cl)ccc2Cl)o1`: 31% (inactive); `O=C1NC(=O)C(=Cc2cn(-c3ccccc3)nc2-c2ccc(Br)cc2)C(=O)N1`: 59% (active); `CCOC(=O)Cc1csc(NC(=O)COc2c(C)cccc2C)n1`: 5% (inactive).
Next, `NC(N)=NS(=O)(=O)c1ccc(NC(=S)NC(=O)/C=C/c2ccc(Br)cc2)cc1`: 19% (inactive).
Next, `Cc1cc(OCC(N)=O)ccc1Cl`: 0% (inactive); `COc1cccc(OCCOc2ccc(Br)cc2/C=C2/SC(=S)NC2=O)c1`: 55% (active).
For the molecule `CCC1CCc2c(sc(NC(=O)CCC(=O)O)c2C#N)C1` (centres undefined), the inhibition is 2% (inactive).
The same measure for `Cc1ccc(/C=C2\SC(=S)N(CCCC(=O)NCCc3ccccc3)C2=O)cc1`: 57% (active).
The same measure for `CCOc1cc(C2C(C(=O)OCc3ccc(OC)cc3)=C(C)NC3=C2C(=O)CCC3)cc(Cl)c1O` (centres undefined): 2% (inactive); for `Cc1cc(C)nc(SCC(=O)c2ccc(O)c(O)c2)n1`: 74% (active); for `CCOC(=O)c1c(NC(=O)Cc2ccccc2)sc(C)c1C`: 0% (inactive).
Next, `COC(=O)c1cc(NC(=O)c2ccc(-c3ccccc3[N+](=O)[O-])o2)cc(C(=O)OC)c1`: 45% (inactive); `CCOc1ccc(N2C(=O)NC(=O)/C(=C\c3ccc(Sc4ccccc4)o3)C2=O)cc1`: 15% (inactive).
As for `Cc1ccc(-c2nc3cc(NC(=O)c4sc5ccccc5c4Cl)ccc3o2)cc1`, the inhibition is 20% (inactive).
Next, `COc1ccc([N+](=O)[O-])cc1-c1ccc(/C=N/n2cnnc2)o1`: 57% (active); `O=C1NC(=S)S/C1=C/c1ccc(Cl)cc1`: 10% (inactive).
For `C[n+]1cccc(C(=O)NCCOC(=O)c2ccc(F)cc2)c1`, the inhibition was 0% (inactive).
Next, `Cc1ccccc1/C=N/NC(=O)c1cc(O)cc(O)c1`: 2% (inactive); `O=C(N/N=C/c1ccc(Cl)cc1Cl)c1cc(Br)ccc1O`: 0% (inactive).
The same measure for `N#C/C(=C/c1ccc(Cl)cc1)C(=O)Nc1cccc(Br)c1`: 15% (inactive).
Next, `CCC1CCc2c(sc(NC(=O)c3ccc([N+](=O)[O-])cc3Cl)c2C(=O)OC)C1` (centres undefined): 0% (inactive).
With `OC1CC(c2ccccc2)NC2(CCCCC2)C1` (centres undefined), the inhibition was 2% (inactive).
The same measure for `Cc1nc2sccn2c1-c1csc(Nc2ccc(O)cc2)n1`: 12% (inactive).
Turning to `O=C(/C=C/c1cccc([N+](=O)[O-])c1)Nc1ccc2oc(-c3ccccc3)nc2c1`, the inhibition was 31% (inactive).
Next, `COc1ccc(-c2nnc(SCC(=O)c3cccc([N+](=O)[O-])c3)n2-c2ccc(C)cc2)cc1OC`: 19% (inactive).
The same measure for `O=C(Nc1cccc2ccccc12)/C(=C/c1ccccc1)c1ccccc1`: 28% (inactive); for `Cc1cc(=O)oc2cc3occ(-c4ccccc4)c3cc12`: 57% (active); for `CCc1ccc(N2C(=O)NC(=O)/C(=C\c3ccc(I)o3)C2=O)cc1`: 11% (inactive).
Next, `S=C(NCCOc1cccc2ccccc12)Nc1cccc2ccccc12`: 45% (inactive); `CCCN1C(=O)/C(=C\c2cccc(Cl)c2)SC1=S`: 19% (inactive).
As for `CCOc1ccc(C(=O)Nc2cccc(NC(=O)c3ccccc3)c2)cc1[N+](=O)[O-]`, the inhibition was 0% (inactive).
Next, `O=C(N/N=C/c1ccc2ccccc2c1)c1ccccc1O`: 14% (inactive); `O=P(O)(OC(c1ccccc1)C(F)(F)F)c1ccccc1` (centres undefined): 2% (inactive); `O=c1[nH]c(=O)n(Cc2ccccc2)c(O)c1C=Nc1ccc(F)cc1`: 22% (inactive).
The same measure for `O=C(NCC1CCCO1)/C(=C/c1cccc(Oc2ccccc2)c1)NC(=O)c1ccccc1` (centres undefined): 0% (inactive); for `CS(=O)(=O)N(CC(=O)NCCSCc1ccc(Cl)cc1)c1ccc(Cl)cc1`: 55% (active); for `COc1cc(/C=N\NC(=O)C2COc3cc4ccccc4cc3O2)ccc1OCc1ccccc1` (centres undefined): 14% (inactive).
Next, `O=C(c1c(Cl)cccc1Cl)N1CCN(c2ccccc2)CC1`: 6% (inactive); `CC(C)(C)c1ccc(CNc2cc(N3CCOCC3)ccc2[N+](=O)[O-])cc1`: 0% (inactive).
With `O=C(NC(=S)Nc1cccc(-c2nc3cc(Cl)cc(Cl)c3o2)c1)c1cccc(F)c1`, the inhibition was 58% (active).
`CC(C)Cc1nnc(NC(=O)c2ccccc2I)s1`: the inhibition is 0% (inactive).
Next, `O=C(N/N=C/c1ccc(F)cc1)c1cc(-c2ccc3ccccc3c2)n[nH]1`: 17% (inactive); `CCCCNCCCCCOc1ccccc1C(C)C`: 5% (inactive); `Cc1cc(-c2ccc(C)o2)c(C#N)c(SCC(=O)c2ccccc2)n1`: 1% (inactive).
The same measure for `CC(Oc1ccc(/C=C2/SC(=O)NC2=O)cc1)C(=O)O` (centres undefined): 10% (inactive); for `O=[N+]([O-])c1ccc(N2CCOCC2)cc1Sc1cccc2cccnc12`: 24% (inactive); for `CCCC(=O)N(c1ccc(N(C(=O)CCC)S(=O)(=O)c2ccccc2)cc1)S(=O)(=O)c1ccccc1`: 1% (inactive).
